Compound activity (PubChem)
CD11b adhes inh: blocks human CD11b/CD18 adhesion to fibrinogen; P05107+P11215; K562 CD11b/CD18 adhesion to fibrinogen, ATPlite luminescence; Mn2+ added to activate the integrin; inhibition, % at 10 µM; AID 1497; 0.54% of 93,000 active;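 active means primary inhibition of 50% or more at 10 µM, then 40% or more on retest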
CYP2C19 inhib: inhibitors of human CYP2C19 | inhibition, % at 5 µM | 21% of 96,000 active | CYP2C19 Supersomes, luciferin-H EGE luminescence, 30 min | AID 778;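 active means CYP2C19 inhibition above a set limit at 5 µM in the primary screen, cut at about 50% in these data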
CYP2C9 inh: blocks human cytochrome P450 2C9; P11712; CYP2C9 Supersomes, luciferin-H conversion, luminescence; inhibition, % at 5 µM; 20% of 96,000 active; AID 777;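 active means blocking of liver enzyme CYP2C9 beyond about 50% at 5 µM, limit read from the data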
Target sequence (P11712 whole entry, looked up): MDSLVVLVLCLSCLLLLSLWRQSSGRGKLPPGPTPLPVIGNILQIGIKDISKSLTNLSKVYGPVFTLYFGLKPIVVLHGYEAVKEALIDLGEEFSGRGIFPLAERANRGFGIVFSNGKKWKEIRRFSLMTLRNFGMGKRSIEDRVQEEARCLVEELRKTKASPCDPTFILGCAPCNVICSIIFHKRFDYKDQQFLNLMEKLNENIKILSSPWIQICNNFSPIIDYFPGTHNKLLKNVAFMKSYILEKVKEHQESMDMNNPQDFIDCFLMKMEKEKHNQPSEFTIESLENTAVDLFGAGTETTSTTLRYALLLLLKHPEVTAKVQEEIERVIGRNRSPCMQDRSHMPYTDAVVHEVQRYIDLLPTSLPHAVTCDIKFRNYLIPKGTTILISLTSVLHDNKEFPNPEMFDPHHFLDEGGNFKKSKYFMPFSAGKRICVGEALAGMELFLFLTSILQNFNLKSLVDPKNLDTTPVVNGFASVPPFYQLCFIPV
CYP2C9 activ: CYP2C9 (human) activation. recombinant CYP2C9, luciferin-H conversion, luminescence; stronger effect = higher value; factor 1 = untreated enzyme, 0 = blocked. activation factor at 5 µM. P11712. AID 1024. 1.4% of 96,000 active;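 active means activation factor of 2 or more for CYP2C9 at a 5 µM dose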
CYP2C19 act: increases human CYP2C19 enzyme activity; 96,000 tested, under 10 active; P33261; activation factor at 5 µM; recombinant CYP2C19, luciferin-H EGE luminescence; stronger effect = higher value; 0 = fully inhibited enzyme, 1 = untreated enzyme;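 active means activation factor of at least 2 at 5 µM in the primary screen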
Mac1 fbg enh: increases human CD11b/CD18 adhesion to fibrinogen. activation, % at 10 µM. AID 1499. 0.07% of 93,000 active. K562 CD11b/CD18 adhesion to fibrinogen, ATPlite luminescence. P05107+P11215;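 active means 10 µM primary screen giving 50% or more activity, confirmed by 40% or more on retest at that dose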
A number is an active result; - = inactive; . = not tested or not shown. The list is not random: actives were taken first. Their share in the collection is about 28%.

SMILES	CD11b adhes inh	CYP2C19 inhib	CYP2C9 inh	CYP2C9 activ	CYP2C19 act	Mac1 fbg enh
CCN(CC(=O)Nc1c(C(=O)OC)[nH]c2ccccc12)c1ccc2c(c1)OCO2	-	50	70	-	-	-
CC(=O)c1cccc(NC(=O)CN(Cc2ccccc2)S(C)(=O)=O)c1	-	76	-	-	-	-
Cc1nc2ncnn2c(N2CCC(C(=O)NC3CCCC3)CC2)c1Cc1ccccc1	-	66.3	60.0	-	-	-
COc1ccc(C(=O)COc2nc(C)cc(C)c2C#N)cc1	-	-	-	-	-	-
O=[N+]([O-])c1ccc(O)c(-c2nn[nH]n2)c1	-	70	83	-	-	-
Cc1cc(C)nc(N(C#N)Cc2cccc3ccccc23)n1	-	59.4	-	2.9	-	-
Cc1ccc2c(c1)nnn2C1CCN(CC(=O)NCCc2nc3ccccc3[nH]2)CC1	-	-	-	-	-	-
COc1ccc(OC)c(C(=O)COC(=O)c2ccccc2O)c1	-	-	-	-	-	-
CC1(C)CC2(CCO1)OC(=O)CC2C(=O)NCCc1ccccc1 (stereo not given)	-	-	-	-	-	-
C=CCNc1nc(C2(C)CC3(CC(C)(C)OC3=O)C(=O)O2)cs1 (stereo not given)	-	79	-	-	-	-
CC1Cc2ccccc2N1S(=O)(=O)c1cccc(C(=O)NCCCO)c1 (stereo not given)	-	52	-	-	-	-
O=C(NCC1CCCO1)C(c1cccs1)N(C(=O)c1ccc(CN2CCOCC2)o1)c1ccc(Cl)cc1 (stereo not given)	-	.	.	.	.	-
Cc1n[nH]c(C)c1S(=O)(=O)NCCc1ccc(Cl)cc1	-	-	-	-	-	-
CCOC(=O)c1cccc(NC(=O)/C(=C\c2ccccc2)NC(=O)c2ccccc2Cl)c1	-	-	56	-	-	-
COc1cc2nc(SCc3ccc(C(F)(F)F)cc3)n(Cc3cccs3)c(=N)c2cc1OC	-	-	-	-	-	-
CC1CC(N(C(=O)c2ccco2)c2ccccc2)c2ccccc2N1C(=O)c1ccco1 (stereo not given)	-	91	88	-	-	-
Cc1ccc(C(=O)N(c2ccccn2)C(C)c2ccco2)cc1C (stereo not given)	-	-	-	-	-	-
CCCCSc1c(C)c2cc3c(cc2[nH]c1=O)OCO3	-	86.4	-	-	-	-
COc1cccc(-c2cc(C(F)(F)F)n3ncc(C(=O)NCC4CCCO4)c3n2)c1 (stereo not given)	-	-	55	-	-	-
CCN(CC)CCCC(C)NC1=NCCCCC1 (stereo not given)	-	-	-	-	-	-
O=C(NCc1ccco1)c1cc2ccc(O)cc2oc1=O	-	97	93	-	-	-
CN1CCN(c2ccccc2NC(=O)c2cc(Br)ccc2Cl)CC1	-	-	-	-	-	-
CCOc1ccc(-n2c(N)c(-c3nc4ccccc4n3C)c3nc4ccccc4nc32)cc1	-	.	.	.	.	-
NNC(=O)c1cccc(COc2cccc(Br)c2)c1	.	98.4	68.4	-	-	.
COc1ccc(Cl)cc1NC(=O)NC(C)c1ccncc1 (stereo not given)	-	97	92	-	-	-
SMILES	CD11b adhes inh	CYP2C19 inhib	CYP2C9 inh	CYP2C9 activ	CYP2C19 act	Mac1 fbg enh
COc1ccc(NC(=O)C2CCCN2S(=O)(=O)c2ccc3c(c2)CCC(=O)N3)cc1 (stereo not given)	-	-	90	-	-	-
CCC1S/C(=N\S(=O)(=O)c2cccs2)N(C2CCCCC2)C1=O (stereo not given)	-	78.7	56.7	-	-	-
O=C(NCCO)c1ccc(-c2nnc(N3CCOCC3)c3ccccc23)cc1	-	-	-	-	-	-
COc1ccc(C2C(C(=O)Nc3ccc4c(c3)OCCO4)c3ccccc3C(=O)N2C)cc1 (stereo not given)	-	-	-	-	-	-
CCCCCn1c(CCNC(=O)c2cccs2)nc2ccccc21	-	96.3	91.8	-	-	-
O=C(CCCn1c(=O)[nH]c2cc(Cl)ccc2c1=O)N1CCN(c2ccc([N+](=O)[O-])cc2)CC1	-	-	-	-	-	-
CN(C)c1ccc(-c2nnn(CC(=O)N3c4ccccc4CCc4ccccc43)n2)cc1	-	71	77	-	-	-
O=C1CC(c2ccco2)CC(O)=C1C=Nc1cc(Cl)ccc1O (stereo not given)	-	-	72.7	-	-	-
COc1ccccc1NC(=O)C1=C(C)Nc2nc(-c3cccs3)nn2C1c1cccnc1 (stereo not given)	-	-	-	-	-	-
Cc1cc(C(=O)COC(=O)c2ccc3c(c2)OCO3)c(C)n1Cc1cccs1	-	-	-	-	-	-
CCOc1cc(N2CCOCC2)c(OCC)cc1NC(=O)Cc1ccccc1OC	.	-	-	-	-	.
CCCCNC(=O)CC1N=C2c3ccccc3N=C(SCC(=O)Nc3ccc(OC)cc3)N2C1=O (stereo not given)	-	-	60	-	-	-
Cc1cc(C(c2nnnn2Cc2ccccc2)N2CCOCC2)c(C)n1-c1ccc2c(c1)OCO2 (stereo not given)	-	96.5	90.4	-	-	-
CCn1cc(C(=O)N2CCCC2)c(=O)c2cc(S(=O)(=O)N3CCOCC3)ccc21	-	-	-	-	-	-
COc1cc(OC)c(S(=O)(=O)N2CCCCC2)cc1S(=O)(=O)N1CCCCC1	-	64.0	-	-	-	-
Cc1ccc2c(n1)sc1c(-c3ccc(Br)cc3)c(C#N)c(N)nc12	.	-	-	-	-	.
Cc1cc(S(=O)(=O)N(Cc2ccccn2)Cc2ccco2)ccc1-n1cnnn1	-	74.7	53.9	-	-	-
CCCNC(=O)CSc1nnc(-c2ccccc2Br)n1-c1cccc(C(F)(F)F)c1	-	.	.	.	.	-
Cc1cc(C)nc(N(C#N)CC(=O)c2ccccc2)n1	-	-	-	2.2	-	-
C1=C(CCNCC2CCCCC2)CCCC1	-	88	-	-	-	-
CC(C)(C)c1cn(-c2ccccc2)c(=S)[nH]1	-	-	-	-	-	-
Cc1nn(-c2ccccc2)c(C)c1/C=N/NC(=O)c1cc(-c2cccc3ccccc23)n[nH]1	-	.	.	.	.	-
CCOC(=O)N1CCC(NC(=O)CCc2c(C)nc3nc(C)nn3c2C)CC1	-	-	-	-	-	-
COc1ccc(C)cc1NC(=O)C(C)N(c1ccc(C)cc1)S(C)(=O)=O (stereo not given)	-	-	55.6	-	-	-
COc1ccc(C(C)=O)cc1CN1C(=O)NC2(CCCCCC2)C1=O	-	88.3	-	-	-	-
O=C1NC(=O)/C(=C\c2ccccc2Oc2ccc(F)c(F)c2)S1	85	-	85	-	-	-
COc1ccc(C)cc1NC(=O)C(Sc1nnc(Nc2ccccc2F)s1)c1ccccc1 (stereo not given)	-	.	.	.	.	-
CCn1c(O)c(N=NC(=O)CNC(=O)c2ccco2)c2ccccc21	-	.	.	.	.	-
